Test results published in PubChem BioAssay.
Potency and affinity values are given separately. Records with an inconclusive call do not appear. The source made the active and inactive calls. Unless noted, the rule behind the calls is not given here.

Assays:
[1] = HepG2 cell cytotoxicity, dose response, cytotoxicity control, cherry-picks, set 2 (AID 687002;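 active = a dose-response fit showing signal loss, with half-maximal concentration no higher than twice the top tested dose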)
[2] = HeLa cell cytotoxicity, dose response, cytotoxicity control, ATP luminescence, cherry-pick samples (AID 687004;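 active = a fitted half-maximal concentration no higher than twice the top valid tested dose, with signal falling as cells die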;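 note: 0% = neutral control median and -100% = staurosporine 10 µM control median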)
[3] = inhibitors of PAX8-driven TPO luciferase reporter, dose response, RMG-I cells, cherry-pick (AID 687027;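 active = every replicate test run called active, with the signal dropping as expected and potency within twice the top valid dose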)
[4] = cytotoxicity in PAX8-dependent RMG-1 cells, dose response, cell-based, cherry-pick (AID 687029;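 active = signal drop whose fitted half-maximal concentration is at most twice the top valid dose, in every test run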;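 note: cells exposed to compound for 96 hours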)
[5] = cytotoxicity in IOSE-T80 ovarian epithelial cells, dose response, selectivity assay for PAX8 inhibitor project, cell-based, cherry-pick (AID 687032;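 active = fitted half-maximal concentration for viability loss no higher than twice the top valid dose, in every repeat run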;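 note: cells exposed to compound for 96 h before reading; 0% = neutral control wells and -100% = 2 µM mitoxantrone kill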)
[6] = inhibitors of CMV-promoter luciferase reporter, dose response, counter-screen for Pax8 inhibitor project, cell-based, HEK293, luminescence, dry powder (AID 743020;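 active = signal-lowering compounds whose fitted half-maximal concentration is at or below twice the top tested dose in every run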;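 note: HEK293 cells stably expressing the CMV luciferase reporter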)
[7] = non-specific cell cytotoxicity, dose response, cytotoxicity control for PAX8 inhibitor project, plate reader, dry powder samples (AID 743021)
[8] = IGROV1 ovarian cancer cell cytotoxicity, dose response, PAX8 inhibitor project, plate reader, dry powder samples (AID 743043);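 note: more negative means fewer viable cells or more cytotoxicity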
[9] = NIH:OVCAR-3 ovarian cancer cell cytotoxicity, dose response, PAX8 inhibitor project, plate reader, dry powder samples (AID 743044); settings: max activity: at 35 µM, hits give low values unless noted
[10] = IOSE-T80 ovarian epithelial cell cytotoxicity, dose response, cytotoxicity control for PAX8 inhibitor project, plate reader, dry powder samples (AID 743045);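 note: 0% = neutral control median and -100% = positive control median; more negative values mean more cell killing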
[11] = A2780 ovarian cancer cell cytotoxicity, dose response, cytotoxicity control, plate reader, dry powder samples (AID 743046);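 note: 0% = neutral control wells and -100% = cytotoxic reference compound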
[12] = cytotoxicity in OVCAR8 ovarian cancer cells, dose response, PAX8 project, cell-based, plate reader, dry powder samples (AID 743197)

Measured: max activity

O=C(NC(=S)Nc1cc(Cl)ccc1N1CCOCC1)c1ccccc1[N+](=O)[O-]
inactive: [1] | [2]

Cc1ccc(C(=O)NC(=S)Nc2ccc(N3CCOCC3)cc2)cc1
inactive: [1] | [2]

Cc1cc(C)c2nc(N3CCN(C(=O)c4cccs4)CC3)sc2c1
inactive: [1] | [2]

Cc1cc(Cl)ccc1NC(=S)NCc1ccc(F)cc1
inactive: [1] | [2]

COC(=O)C1=C(C)N(Cc2ccc(Cl)cc2)C(=S)NC1c1ccccc1 (stereo not given)
inactive: [1] | [2]

O=C(COC(=O)CCC1CCCC1)Nc1nc2c(F)c(F)c(F)cc2s1
inactive: [1] | [2]

COc1cccc(C(=O)NC(=S)Nc2ccccc2N2CCOCC2)c1
inactive: [1] | [2]

C[C@@H]1CN([C@H](C)CO)C(=O)c2cccc(NC(=O)Nc3ccc(C(F)(F)F)cc3)c2O[C@H]1CN(C)CC1CC1
inactive: [3] | [4] | [5] | [6] | [7] | [8] | [9] -14% [at 0.26 µM, hits give low values] | [10] | [11] | [12]

C[C@@H]1CN([C@@H](C)CO)C(=O)c2cccc(NS(=O)(=O)c3ccc(F)cc3)c2O[C@H]1CN(C)Cc1ccc(-c2ccccc2)cc1
inactive: [3] | [4] | [5] | [6] | [7] | [8] | [9] 17.5% | [10] | [11] | [12]

COc1ccc(-c2cn(CC[C@H]3CC[C@@H](NC(=O)Cc4ccccn4)[C@@H](CO)O3)nn2)cc1
inactive: [3] | [4] | [5] | [6] | [7] | [8] | [9] -22.3% [at 4.2 µM, hits give low values] | [10]

COc1ccc(-c2cn(CC[C@H]3CC[C@H](NC(=O)Cc4ccccn4)[C@@H](CO)O3)nn2)cc1
inactive: [3] | [4] | [5] | [6] | [7] | [8] | [9] -17.4% | [10] | [11] | [12]

O=C(C[C@@H]1C=C[C@H](NC(=O)Nc2ccc(C(F)(F)F)cc2)[C@H](CO)O1)NCCN1CCCC1
inactive: [3] | [4] | [5] | [6] | [7] | [8] | [9] 7.59% [at 2.1 µM, hits give low values] | [10] | [11] | [12]

O=C(NC1CCCC1)N1CCCCN2[C@@H](CO)[C@@H](c3ccc(/C=C/c4ccccc4)cc3)[C@@H]2C1
inactive: [3] | [4] | [5] | [6] | [7] | [8] | [9] 28.4% [at 2.1 µM, hits give low values] | [10] | [12]

O=C(Cc1ccccn1)N[C@H]1CC[C@H](CCn2cc(-c3ccccc3)nn2)O[C@@H]1CO
inactive: [3] | [4] | [5] | [6] | [7] | [8] | [9] -16.8% [at 16 µM, hits give low values] | [10] | [11] | [12]

C[C@@H]1CCCCO[C@@H](CN(C)CC2CCCCC2)[C@H](C)CN([C@H](C)CO)C(=O)c2cc(NC(=O)Nc3ccccc3)ccc2O1
inactive: [3] | [4] | [5] | [6] | [7] | [8] | [9] -37.2% [at 4.2 µM, hits give low values] | [10] | [12]

O=C(Cc1ccccn1)NCC[C@@H]1CC[C@H](NC(=O)Nc2ccc(C(F)(F)F)cc2)[C@@H](CO)O1
inactive: [3] | [4] | [5] | [6] | [7] | [8] | [9] -10.6% [at 16 µM, hits give low values] | [10] | [11] | [12]

C[C@H]1CCCCO[C@@H](CN(C)Cc2ccc(C(=O)O)cc2)[C@@H](C)CN([C@@H](C)CO)C(=O)c2cc(NS(=O)(=O)c3ccc(Cl)cc3)ccc2O1
inactive: [3] | [4] | [5] | [6] | [7] | [8] | [9] 4.48% | [10] | [11] | [12]

O=C(C[C@@H]1C[C@@H]2c3cc(NC(=O)Nc4ccccc4F)ccc3O[C@@H]2[C@H](CO)O1)NCc1ccc(Oc2ccccc2)cc1
inactive: [3] | [4] | [5] | [6] | [7] | [8] | [9] 14% [at 0.5 µM, hits give low values] | [10] | [11] | [12]
